Legend:
Assay in all cases: thermal shift delta Tm vs DMSO control; higher = stronger stabilization (binding)
Settings in all cases: 12.5 µM; protein concentration 2 µM
LOC_OS01G57100-cb003 = tested on: LOC_OS01G57100-cb003
Method in brief: (§1)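 Thermal shift values come from differential scanning fluorimetry on purified rice kinase domains made in E. coli, with melting temperatures obtained from Boltzmann fits. Samples of 19.5 μl held 2 μM kinase, 100 mM potassium phosphate pH 7.5, 150 mM NaCl, 10% glycerol, 5 × SYPRO Orange and compound in DMSO, and were heated from 25°C to 95°C at 0.05°C/s. Each shift is a triplicate mean relative to the DMSO-only protein sample.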

LOC_OS01G60330-cb001 = tested on: LOC_OS01G60330-cb001
Method in brief: as §1

LOC_OS01G60700-cb002 = tested on: LOC_OS01G60700-cb002
Method in brief: as §1

LOC_OS01G63280-cb003 = tested on: LOC_OS01G63280-cb003
Method in brief: as §1

LOC_OS01G67340-cb003 = tested on: LOC_OS01G67340-cb003
Method in brief: as §1

LOC_OS01G70970-cb002 = tested on: LOC_OS01G70970-cb002
Method in brief: as §1

LOC_OS02G07810-cb001 = tested on: LOC_OS02G07810-cb001
Method in brief: as §1

LOC_OS02G08530-cb003 = tested on: LOC_OS02G08530-cb003
Method in brief: as §1

LOC_OS02G14120-cb001 = tested on: LOC_OS02G14120-cb001
Method in brief: as §1

LOC_OS02G17970-cb001 = tested on: LOC_OS02G17970-cb001
Method in brief: as §1

LOC_OS02G45750-cb003 = tested on: LOC_OS02G45750-cb003
Method in brief: as §1

LOC_OS02G54510-cb004 = tested on: LOC_OS02G54510-cb004
Method in brief: as §1

LOC_OS03G04050-cb001 = tested on: LOC_OS03G04050-cb001
Method in brief: as §1

LOC_OS03G12390-cb001 = tested on: LOC_OS03G12390-cb001
Method in brief: as §1

LOC_OS03G27990-cb004 = tested on: LOC_OS03G27990-cb004
Method in brief: as §1

LOC_OS03G50450-cb001 = tested on: LOC_OS03G50450-cb001
Method in brief: as §1

LOC_OS03G50810-cb003 = tested on: LOC_OS03G50810-cb003
Method in brief: as §1

LOC_OS04G35114-cb001 = tested on: LOC_OS04G35114-cb001
Method in brief: as §1

LOC_OS04G38480-cb003 = tested on: T1, LOC_OS04G38480-cb003
T1 sequence (whole entry): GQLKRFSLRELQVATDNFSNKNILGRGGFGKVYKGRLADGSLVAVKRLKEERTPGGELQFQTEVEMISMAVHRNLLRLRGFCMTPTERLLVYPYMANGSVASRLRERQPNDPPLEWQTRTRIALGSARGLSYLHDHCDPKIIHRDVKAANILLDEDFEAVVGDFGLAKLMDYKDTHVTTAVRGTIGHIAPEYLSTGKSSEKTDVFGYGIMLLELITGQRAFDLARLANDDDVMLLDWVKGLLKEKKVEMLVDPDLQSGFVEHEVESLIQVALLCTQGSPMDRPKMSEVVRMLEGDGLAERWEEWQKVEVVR
Method in brief: as §1

LOC_OS04G41100-cb001 = tested on: T2, LOC_OS04G41100-cb001
T2 sequence (whole entry): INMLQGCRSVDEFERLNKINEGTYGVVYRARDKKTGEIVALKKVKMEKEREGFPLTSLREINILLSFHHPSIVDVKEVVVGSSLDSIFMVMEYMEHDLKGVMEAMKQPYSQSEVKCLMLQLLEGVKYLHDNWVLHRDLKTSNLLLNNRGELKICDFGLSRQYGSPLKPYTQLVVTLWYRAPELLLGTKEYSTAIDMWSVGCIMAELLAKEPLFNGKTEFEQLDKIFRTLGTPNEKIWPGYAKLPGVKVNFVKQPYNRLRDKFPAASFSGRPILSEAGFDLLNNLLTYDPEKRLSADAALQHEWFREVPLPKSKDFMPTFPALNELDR
Method in brief: as §1
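Note: purified Escherichia coli-expressed rice kinase domain construct.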

SMILES | thermal shift delta Tm (LOC_OS01G57100-cb003) [°C] | thermal shift delta Tm (LOC_OS01G60330-cb001) [°C] | thermal shift delta Tm (LOC_OS01G60700-cb002) [°C] | thermal shift delta Tm (LOC_OS01G63280-cb003) [°C] | thermal shift delta Tm (LOC_OS01G67340-cb003) [°C] | thermal shift delta Tm (LOC_OS01G70970-cb002) [°C] | thermal shift delta Tm (LOC_OS02G07810-cb001) [°C] | thermal shift delta Tm (LOC_OS02G08530-cb003) [°C] | thermal shift delta Tm (LOC_OS02G14120-cb001) [°C] | thermal shift delta Tm (LOC_OS02G17970-cb001) [°C] | thermal shift delta Tm (LOC_OS02G45750-cb003) [°C] | thermal shift delta Tm (LOC_OS02G54510-cb004) [°C] | thermal shift delta Tm (LOC_OS03G04050-cb001) [°C] | thermal shift delta Tm (LOC_OS03G12390-cb001) [°C] | thermal shift delta Tm (LOC_OS03G27990-cb004) [°C] | thermal shift delta Tm (LOC_OS03G50450-cb001) [°C] | thermal shift delta Tm (LOC_OS03G50810-cb003) [°C] | thermal shift delta Tm (LOC_OS04G35114-cb001) [°C] | thermal shift delta Tm (LOC_OS04G38480-cb003) [°C] | thermal shift delta Tm (LOC_OS04G41100-cb001) [°C]
CNC(=O)c1ccc(-c2cnc3ncc(Cc4ccc5ncccc5c4)n3n2)cc1F | 0.49 | -0.8 | 0.39 | 0.07 | 0.32 | -0.18 | 0.83 | 0.3 | -0.02 | 0.26 | 0.61 | 0.23 | 0.48 | -0.1 | 0.21 | 0.36 | 0.27 | 0.19 | 2.02 | 0.27
CN1CCN(c2ccc3nc(-c4c(N)c5c(F)cccc5[nH]c4=O)[nH]c3c2)CC1 [Dovitinib (TKI258) Lactate] | 1.26 | 14.2 | 1.84 | 1.58 | 7.49 | 8.33 | 0.88 | 4.27 | 6.8 | 2 | 16.7 | 2.48 | 1.03 | 5.56 | 8.6 | 5.37 | 7.48 | 10 | 3.95 | 1.24
COc1ccc(CCNCc2ccc(OCc3ccc(Cl)nc3)c(OC)c2)cc1OC | 1.03 | 0.8 | 0.19 | -0.28 | 0.24 | 0.23 | 0.28 | 0.56 | 0.14 | 0.22 | -0.45 | 0 | 0 | -0.53 | 0.12 | -0.17 | 0.18 | 0.23 | 0.05 | 0.41
COc1cc(OC)c(/C=C/S(=O)(=O)Cc2ccc(OC)c(NCC(=O)O)c2)c(OC)c1 | 0.72 | 0.72 | 1.27 | 0.67 | -0.23 | -0.1 | 1.48 | 0.79 | 0.49 | 0.94 | 0.52 | 0.14 | 0.35 | 0.36 | 0.04 | 0.44 | 0.25 | 0.47 | 1.33 | 0.67
Cn1cnc2c(F)c(Nc3ccc(Br)cc3Cl)c(C(=O)NOCCO)cc21 [Selumetinib (AZD6244)] | 0.72 | 0.77 | 1.13 | -0.08 | -0.85 | 0.48 | 0.62 | 0.39 | 0.1 | 0.19 | 0.34 | 0.31 | 0.26 | 0.11 | -0.04 | -0.25 | 0.02 | 0.24 | 0.38 | 0.75
CNC(=O)c1cccc(-c2ccc3c(N4CCOC[C@@H]4C)nc(N4CCOC[C@@H]4C)nc3n2)c1 [Vistusertib (AZD2014)] | 0.66 | 0.59 | 0.1 | 0.16 | 0.54 | 0.23 | 0.11 | 1.58 | 0 | -0.08 | 0.21 | 0.04 | 0.18 | -0.33 | 0.11 | 0.09 | 0.06 | -0.19 | 0.96 | 0.11
COc1ccc(Cl)c(Nc2nc3ccccc3nc2NS(=O)(=O)c2cccc(NC(=O)C(C)(C)N)c2)c1 [Pilaralisib (XL147)] | 0.77 | 3.02 | 0.4 | 2.27 | 2 | 1.26 | 1.84 | 0.06 | -0.43 | 1.12 | 1.06 | -0.18 | 0.85 | 2.37 | 1.12 | 1.09 | 1.54 | 2.89 | 2.92 | 1.52
CC(C)CC(NC(=O)C(Cc1ccccc1)NC(=O)C(CCC(N)=O)NC(=O)C(Cc1ccc(O)cc1)NC(=O)C(C)NC(=O)CNC(=O)C(CCCCN)NC(=O)C(Cc1c[nH]c2ccccc12)NC(=O)C(NC(=O)C(Cc1c[nH]c2ccccc12)NC(=O)C(CCCCN)NC(=O)CNC(=O)C(CC(N)=O)NC(=O)C(CCC(=O)O)NC(=O)C(Cc1c[nH]c2ccccc12)NC(=O)C(NC(=O)C(Cc1c[nH]c2ccccc12)NC(=O)C(CO)NC(=O)CNC(=O)C1CCCN1C(=O)C(Cc1c[nH]c2ccccc12)NC(=O)C(CCC(N)=O)NC(=O)C(Cc1ccccc1)NC(=O)CNC(=O)C(N)Cc1c[nH]cn1)C(C)O)C(C)O)C(=O)NC(CCCCN)C(=O)NCC(=O)NCC(=O)NCC(=O)NCC(=O)NC(CO)C(=O)NC(CCCNC(=N)N)C(=O)NC(CCCNC(=N)N)C(=O)NC(CCCNC(=N)N)C(=O)NC(CCCNC(=N)N)C(=O)NC(CCCNC(=N)N)C(=O)NC(CCCNC(=N)N)C(=O)NC(CCCNC(=N)N)C(=O)NC(CCCNC(=N)N)C(=O)NC(CCCNC(=N)N)C(=O)O (stereo not given) | 0.58 | 0.74 | 0.22 | 0.38 | 1.17 | 0.55 | 0.74 | 0.87 | 1.8 | -0.53 | 0.69 | 0.13 | 0.6 | -3.52 | -3.62 | 0.05 | -1.39 | 0.3 | 4.04 | 0.4
Cc1ccc(Nc2nccc(N(C)c3ccc4c(C)n(C)nc4c3)n2)cc1S(N)(=O)=O | 0.87 | 4.66 | 1.25 | 0.81 | 0.74 | 0.44 | 1.5 | 1.68 | 3.21 | 0.47 | 3.91 | 1.36 | 0.35 | 1.04 | 0.21 | 0.3 | 1.55 | 4.77 | 1.08 | 3.24
Nc1nccc(Oc2ccc3c(C(=O)Nc4cccc(C(F)(F)F)c4)cccc3c2)n1 | 1.31 | 1.99 | 0.86 | 7.54 | 0.91 | 0.71 | 0.76 | 0.59 | 1.14 | 1.47 | -1.33 | 0.78 | 0.37 | -0.16 | 0.11 | -0.18 | 0.17 | 0.62 | 1.77 | 0.51
OCCn1cc(-c2ccc3c(c2)CC/C3=N\O)c(-c2ccncc2)n1 | 0.82 | 1.25 | 0.99 | 0.67 | -0.31 | 0.26 | 1.43 | 1 | 0.49 | 0.48 | 0.34 | 0.15 | 0.48 | 0.53 | 0 | 0.31 | 0.5 | 0.11 | 0.49 | 0.67
CCc1nc(-c2cccc(C)c2)c(-c2ccnc(NC(=O)c3ccccc3)c2)s1 | 0.93 | 1.03 | 1.53 | 0.61 | 0.22 | 0.22 | 0.98 | 0.24 | 0.43 | 0.22 | 0.74 | -0.41 | 0.27 | 0.6 | 0.28 | 0.06 | 0.03 | 1.27 | 0.74 | 0.61
